Laboratory results taken from PubChem BioAssay (NCATS).
Results filed as inconclusive are left out. Entries that show only a call come without a potency. The source made the active and inactive calls. The call rests on the fitted dose curve; in most records, active means well fitted curve in the direction sought with a large enough effect; inconclusive means small, poorly fitted or top-dose-only effect, or another doubt; inactive means no such curve, though single readings can be large; an effect the other way counts as inactive or inconclusive.

Assays:
[1] = test system: Zika virus NS2B-NS3 protease; assay: Primary screen GU AMC qHTS for Zika virus inhibitors (AID 1347154); details: Zika NS2B-NS3 unlinked protease, AMC fluorogenic substrate; series mostly up to 54.1 µM; further: nearly all actives have a fitted effect of over 70% in size; further: potency means the concentration at half of the fitted maximal effect
Procedure, shortened: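 Unlinked Zika NS2B hydrophilic domain/NS3 protease domain noncovalent complex (25 nM final) in 10 mM Tris-HCl pH 8.0, 0.01% Tween 20, with AMC peptide substrate. Fluorescence (ex 340, em 450 nm) change over 15 min, room temperature; percent inhibition fitted to 4-parameter Hill equation.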

[2] = test system: Zika virus NS2B-NS3 protease (unlinked complex); assay: Primary screen GU Rhodamine qHTS for Zika virus inhibitors: Unlinked NS2B-NS3 protease assay (AID 1347159); details: Recombinant ZIKV NS2B-NS3 protease, Rhodamine110 substrate fluorescence; series mostly up to 107 µM; further: nearly all actives have a fitted effect of over 60% in size; further: potency means the concentration at half of the fitted maximal effect
Procedure, shortened: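 Buffer 10 mM Tris-HCl pH 8.0, 0.01% Tween 20. Unlinked protease 25 nM; compound preincubation 15 min, RT, protected from light. Substrate Rhod110, 1.5 microM; ~15% conversion in 15 min.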

[3] = test system: Zika virus NS2B-NS3 protease (linked construct); assay: Primary screen NINDS Rhodamine qHTS for Zika virus inhibitors (AID 1347160); details: purified NS2B-NS3 protease, Rhodamine110 substrate fluorescence; series mostly up to 57.1 µM; further: nearly all actives have a fitted effect of over 55% in size; further: potency means the concentration at half of the fitted maximal effect
Procedure, shortened: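 Aprotinin served as in-plate control. Conditions: 25 nM linked NS2B-NS3, pH 8.0 Tris buffer, titrated compounds, 15 min preincubation and 15 min reaction with 1.5 microM Rhod110 substrate at room temperature.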

[4] = ZIKV-mCherry secondary qHTS for Zika virus inhibitors (AID 1347158); details: Vero cells, ZIKV-mCherry infection imaging, 48-72 h; series mostly up to 49.2 µM; further: top concentration of the series differs between compounds
Procedure, shortened: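 Percent infection is the share of Hoechst-identified Vero nuclei with mCherry signal above 450 RFU (3 SD over negative controls). Cells were infected with recombinant ZIKV-mCherry at MOI 1 after compound addition and imaged 48–72 h later.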

[5] = Confirmatory screen NINDS Rhodamine qHTS for Zika virus inhibitors (AID 1347161); details: purified enzyme assay, Rhodamine110 substrate fluorescence, 15 min; series mostly up to 114 µM; further: potency means the concentration at half of the fitted maximal effect; nearly all actives have a fitted effect of over 60% in size
Procedure, shortened: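 Purified NS2B-NS3 protease with the NS2B hydrophilic domain joined by a flexible linker (25 nM) in 10 mM Tris-HCl pH 8.0, 0.01% Tween 20, preincubated 15 min at RT with compound; Rhodamine110 peptide substrate 1.5 µM; fluorescence change over 15 min; 4-parameter Hill fit.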

[6] = test system: Zika virus NS2B-NS3 protease (linked); assay: 384 well plate NINDS AMC confirmatory qHTS for Zika virus inhibitors (AID 1347163); details: Recombinant NS2B-NS3 protease, Ac-VKTGKR-AMC fluorescence; series mostly up to 100 µM; further: nearly all actives have a fitted effect of over 50% in size; further: potency means the concentration at half of the fitted maximal effect
Procedure, shortened: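 Fluorescence at 355/460 nm was read after 25 minutes of cleavage of 30 microM Ac-VKTGKR-AMC at room temperature, in the dark. Before substrate addition, compounds (up to 1 mM final) sat ~15 minutes with 5, 30 or 60 nM linked protease. Signals were normalized to no-enzyme and no-inhibitor wells.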

[7] = test system: Zika virus NS2B-NS3 protease (linked construct); assay: 384 well plate NINDS Rhodamine confirmatory qHTS for Zika virus inhibitors (AID 1347164); details: rhodamine-110 peptide substrate fluorescence; series mostly up to 1 mM; further: nearly all actives have a fitted effect of over 65% in size; further: potency means the concentration at half of the fitted maximal effect
Procedure, shortened: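 Compounds are incubated about 15 minutes with linked protease (5, 30 or 60 nM final). Rhodamine 110-tagged Ac-LKRR substrate (10 microM final) is added and fluorescence measured after 25 minutes.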

[8] = Confirmatory screen GU Rhodamine qHTS for Zika virus inhibitors qHTS (AID 1347157); details: purified enzyme assay, Rhodamine110 substrate fluorescence, 15 min; series mostly up to 114 µM; further: potency means the concentration at half of the fitted maximal effect; nearly all actives have a fitted effect of over 70% in size
Procedure, shortened: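 Percent inhibition derives from the 15-min fluorescence change (ex 480, em 540 nm), normalized to no-enzyme and no-inhibitor wells. Reactions contained 25 nM NS2B-NS3 complex and 1.5 microM substrate in 10 mM Tris-HCl pH 8.0.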

[9] = Vero cells viability qHTS for Zika virus inhibitors (AID 1347167); details: cytotoxicity counter-screen (Zika); series mostly up to 45.9 µM
Procedure, shortened: (§1)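 To flag cytotoxic protease inhibitors, viability is measured by ATP-dependent luminescence (CellTiter Glo) after cells attached overnight receive compound for 24 to 48 hours in DMEM with 4% FBS.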

[10] = HepG2 cells viability qHTS for Zika virus inhibitors (AID 1347168); details: Zika counter-screen; series mostly up to 45.9 µM
Procedure, shortened: as §1

[11] = qHTS to identify inhibitors of the type 1 interferon - major histocompatibility complex class I in skeletal muscle: primary screen against the NCATS Mechanism Interrogation Plate v5.0 (MIPE) Libary (AID 1347411); details: iHSKM cells + IFN-b, HiBiT-tagged MHC-I luminescence, 24 h; series mostly up to 45.8 µM; further: nearly all actives have a fitted effect of over 65% in size
Procedure, shortened: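 Luminescence from CRISPR HiBit-tagged endogenous HLA-B in human myoblasts reported MHC class I level after 24 h of IFN-beta (4 ng/ml) plus compound. Compounds ran as 11-point 1:3 series, top 46 uM final.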

C[C@@H]1O[C@@H](O[C@H]2CC[C@@]3(C)[C@H](CC[C@@H]4[C@H]3C[C@@H](O)[C@]3(C)[C@@H](C5=CC(=O)OC5)CC[C@]43O)C2)C[C@H](O)[C@@H]1O[C@H]1C[C@H](O)[C@H](O[C@H]2C[C@H](O)[C@@H](O)[C@@H](C)O2)[C@H](C)O1 (stereo in doubt)
Potency [1]: inactive

NC(N)=Nc1nc(CSCCC(N)=NS(N)(=O)=O)cs1
Potency [1]: inactive

CCC(=C(CC)c1ccc(O)cc1)c1ccc(O)cc1
Potency [1]: inactive

CC(=O)OCC(=O)[C@@]12OC(C)(C)O[C@H]1C[C@H]1[C@@H]3C[C@H](F)C4=CC(=O)C=C[C@]4(C)[C@@]3(F)[C@@H](O)C[C@@]12C
Potency [1]: inactive

CCN1CCN(c2ccc(Nc3cc(N(C)C(=O)Nc4c(Cl)c(OC)cc(OC)c4Cl)ncn3)cc2)CC1
Potency [1]: inactive
Potency [2]: inactive

C[C@@H](NC(=O)c1ncnc(N)c1Cl)c1ncc(C(=O)Nc2cc(C(F)(F)F)c(Cl)cn2)s1
Potency [1]: inactive
Potency [2]: inactive
Potency [3]: inactive

Nc1ncnc2c1c(-c1cccc(OCc3ccccc3)c1)cn2C1CC(CN2CCC2)C1 (stereo unspecified)
Potency [1]: inactive
Potency [2]: inactive

CO[C@H]1/C=C\O[C@@]2(C)Oc3c(C)c(O)c4c(O)c(c5c(nc6cc(C)ccn65)c4c3C2=O)NC(=O)C(C)=CC=C[C@H](C)[C@H](O)[C@@H](C)[C@@H](O)[C@@H](C)[C@H](OC(C)=O)[C@H]1C
Potency [1]: inactive

C[C@@]1(C(=O)Nc2ccc(F)nc2)CCCN1c1nc(Nc2cc(C3CC3)[nH]n2)c2cccn2n1
Potency [1]: inactive
Potency [2]: inactive

O=c1cc(-c2ccc(O)c(O)c2)oc2cc(O)cc(O)c12
Potency [1]: inactive
outcome [4]: inactive
Potency [5]: 28.2 µM (active)
Potency [6]: 70.8 µM (active)
Potency [7]: inactive

CC1C(=O)OC2C(O)C34C5CC(C(C)(C)C)C36C(OC(=O)C6O)OC4(C(=O)O5)C12O (stereo unspecified)
Potency [1]: inactive

COc1cc(Nc2nc3ccccc3nc2NS(=O)(=O)c2ccc(NC(=O)c3ccc(C)c(OC)c3)cc2)cc(OC)c1
Potency [1]: inactive
Potency [8]: 1.39 µM (active)
outcome [4]: inactive
Potency [2]: 1.78 µM (active)
Potency [3]: 3.16 µM (active)
Potency [5]: 1.39 µM (active)
Potency [6]: inactive
Potency [7]: 8.91 µM (active)
outcome [9]: inactive
outcome [10]: inactive
Potency [11]: inactive

CC(=O)O[C@]1(C(C)=O)CC[C@H]2[C@@H]3C=C(Cl)C4=CC(=O)[C@@H]5C[C@H]5[C@]4(C)[C@@H]3CC[C@@]21C
Potency [1]: inactive

COc1cc2c(cc1OC)[C@@H]1Cc3ccc(OC)c(OC)c3CN1CC2
Potency [1]: inactive

Cc1[nH]c(C=C2C(=O)Nc3ccc(S(=O)(=O)N(C)c4cccc(Cl)c4)cc32)c(C)c1C(=O)N1CCN(C)CC1
Potency [1]: inactive

CN[C@@H]1[C@@H](O)[C@@H](O[C@@H]2[C@@H](O)[C@H](O[C@H]3O[C@H](CN)[C@@H](O)[C@H](O)[C@@H]3O)[C@@H](N)C[C@@H]2NC(=O)[C@@H](O)CN)OC[C@]1(C)O
Potency [1]: inactive

Cc1cnc(Nc2cccc(CN3CCOCC3)c2)nc1Nc1cccc(S(=O)(=O)NC(C)(C)C)c1
Potency [1]: inactive
Potency [2]: inactive
Potency [3]: inactive

CN(C)S(=O)(=O)c1ccc2c(c1)C(=Cc1cc3c([nH]1)CCCC3)C(=O)N2
Potency [1]: inactive

CN(CC=CC#CC(C)(C)C)Cc1cccc2ccccc12
Potency [1]: inactive

O=c1[nH]c(=O)n([C@H]2C[C@@H](O)[C@@H](CO)O2)cc1I
Potency [1]: inactive

COc1cc([C@@H]2c3cc4c(cc3[C@@H](O[C@@H]3O[C@@H]5CO[C@@H](C)O[C@@H]5[C@H](O)[C@@H]3O)[C@H]3COC(=O)[C@H]23)OCO4)cc(OC)c1O
Potency [1]: inactive

NC(=O)c1nnn(Cc2cc(Cl)c(C(=O)c3ccc(Cl)cc3)c(Cl)c2)c1N
Potency [1]: inactive

NC(=O)c1ncn([C@@H]2O[C@H](CO)[C@@H](O)[C@@H]2O)n1
Potency [1]: inactive

Cc1ccc(C(=O)N(CCCN)[C@@H](c2nc3cc(Cl)ccc3c(=O)n2Cc2ccccc2)C(C)C)cc1
Potency [1]: inactive

CNC(=O)c1cc(COc2nnc(Nc3ccc(Cl)cc3)c3ccoc23)ccn1
Potency [1]: inactive

Oc1cc(O)cc(C=Cc2ccc(O)c(O)c2)c1
Potency [1]: 13.6 µM (active)

N#CC1(c2cccc(C(=O)Nc3cc(Oc4ccc5nc(NC(=O)C6CC6)sc5n4)ccc3F)c2Cl)CC1
Potency [1]: 21.5 µM (active)
Potency [8]: 22.1 µM (active)
Potency [2]: 22.4 µM (active)
Potency [3]: inactive
Potency [7]: 50.1 µM (active)
outcome [9]: inactive
outcome [10]: inactive
Potency [11]: inactive

CCCCC(C=O)NC(=O)C(CC(C)C)NC(=O)OCc1ccccc1 (stereo unspecified)
Potency [1]: inactive
